Laboratory results: the antibiotic and cytotoxicity screens of Wong et al. (2023)
Among all 39,000 compounds or so, about 3,300 (8.5%) were called active. This excerpt belongs to a sample that is enriched for actives.

System: HepG2
Test: cytotoxicity call (relative viability < 0.9)
Settings: 10 µM

Row | SMILES | cytotoxicity call
1 | COc1c2occc2cc2ccc(=O)oc12 | active
2 | C[C@H](CO)N1C[C@H](C)[C@H](CN(C)Cc2ccc(Cl)c(Cl)c2)OCCCC[C@H](C)Oc2ccc(NS(=O)(=O)c3ccc(F)cc3)cc2C1=O | inactive
3 | C[C@@H]1CN([C@@H](C)CO)S(=O)(=O)c2ccc(-c3ccc(C(=O)N(C)C)cc3)cc2O[C@H]1CN(C)C(=O)C1CC1 | inactive
4 | CCCCC1C(=O)N(c2ccccc2)N(c2ccccc2)C1=O | inactive
5 | CO[C@H]1O[C@H](CO)[C@@H](OC(=O)Nc2ccc3c(c2)OCO3)[C@H](OC(=O)Nc2ccc3c(c2)OCO3)[C@@H]1OC(=O)Nc1ccc2c(c1)OCO2 | active
6 | COc1ccc(C#Cc2ccc3c(c2)[C@]2(C(=O)N3)[C@H](C(=O)N3CCN(c4ncccn4)CC3)[C@H]3C(=O)O[C@H](c4ccccc4)[C@H](c4ccccc4)N3[C@@H]2c2ccc(OCCO)cc2)cc1 | inactive
7 | C[C@H](CO)N1C[C@H](C)[C@@H](CN(C)Cc2ccc(-c3ccccc3)cc2)Oc2ccc(NC(=O)NC3CCCCC3)cc2C1=O | inactive
8 | C[C@@H]1CN([C@@H](C)CO)C(=O)c2cc(NS(=O)(=O)c3ccccc3)ccc2O[C@@H](C)CCCCO[C@H]1CN(C)C(=O)c1ccccc1 | inactive
9 | Cc1ccc(Oc2ccc(CN)cc2)cc1 | active
10 | C[C@H](CO)N1C[C@H](C)[C@@H](CN(C)C(=O)Nc2ccc(F)cc2)Oc2ccc(NC(=O)CCCCCC(=O)Nc3ccccc3N)cc2CC1=O | inactive
11 | COCCOC(=O)N1C(=O)[C@@]2(c3cc(C#CC4(O)CCCCCC4)ccc31)[C@H](C(=O)NC[C@H](O)c1ccccc1)[C@H]1C(=O)O[C@H](c3ccccc3)[C@H](c3ccccc3)N1[C@@H]2c1ccc(OCCO)cc1 | inactive
12 | CNC(=O)C[C@H]1CC[C@@H]2[C@H](COC[C@H](O)CN2C(=O)Nc2cccc(OC)c2)O1 | inactive
13 | CCCC(=O)Nc1ccc2c(c1)C(=O)N(C)[C@@H]1CC[C@@H](CC(=O)NCCN3CCCCC3)O[C@H]1CO2 | inactive
14 | C[C@H](CO)N1C[C@H](C)[C@H](CN(C)C(=O)Nc2ccc3c(c2)OCO3)Oc2ccc(NC(=O)CCN3CCOCC3)cc2C1=O | inactive
15 | COCC(=O)Nc1ccc2c(c1)C(=O)N(C)C[C@H](OC)[C@@H](C)CN(C(=O)Cc1ccccn1)[C@@H](C)CO2 | inactive
16 | C[C@@H]1CN([C@H](C)CO)C(=O)Cc2cc(NC(=O)NC3CCCCC3)ccc2O[C@@H]1CN(C)Cc1ccc(C(F)(F)F)cc1 | inactive
17 | C[C@@H]1CN([C@@H](C)CO)C(=O)Cc2cc(NC(=O)Nc3ccccc3)ccc2O[C@@H]1CN(C)Cc1ccc(Oc2ccccc2)cc1 | active
18 | CCCOc1ccc(C(=O)OCCN(CC)CC)cc1N.Cl | inactive
19 | COc1ccc(S(=O)(=O)Nc2ccc3c(c2)C(=O)N([C@H](C)CO)C[C@H](C)[C@H](CN(C)C(=O)CCC(F)(F)F)OCCCC[C@H](C)O3)cc1 | inactive
20 | COc1ccccc1C#Cc1ccc2c(c1)O[C@@H](CN(C)Cc1ccncc1)[C@@H](C)CN([C@@H](C)CO)S2(=O)=O | inactive

Row | SMILES | cytotoxicity call
21 | OCc1ccc(O)cc1 | inactive
22 | C[C@@H]1CN([C@@H](C)CO)S(=O)(=O)c2ccc(C#CCN(C)C)cc2O[C@H]1CN(C)Cc1ccccc1F | inactive
23 | CCS(=O)(=O)Nc1ccc2c(c1)C(=O)N(C)[C@@H]1CC[C@@H](CC(=O)N[C@H]3CCN(Cc4ccccc4)C3)O[C@@H]1CO2 | inactive
24 | COc1ccc(NC(=O)N(C)C[C@@H]2OCCCC[C@@H](C)Oc3ccc(NC(=O)Nc4cccc5ccccc45)cc3C(=O)N([C@@H](C)CO)C[C@@H]2C)cc1 | inactive
25 | C[C@@H]1CCCCO[C@@H](CN(C)C(=O)Nc2ccc(F)cc2)[C@H](C)CN([C@@H](C)CO)C(=O)c2cc(NS(=O)(=O)c3ccc(Cl)cc3)ccc2O1 | inactive
26 | CC(C)NC(=O)Nc1ccc2c(c1)C(=O)N([C@H](C)CO)C[C@@H](C)[C@H](CN(C)C(=O)Nc1ccc(C(F)(F)F)cc1)OCCCC[C@H](C)O2 | inactive
27 | COc1ccc(C#Cc2ccc([C@@H]3[C@H](CO)N4CCCCN(S(=O)(=O)c5cn(C)cn5)C[C@@H]34)cc2)cc1 | active
28 | C[C@@H]1CCCCO[C@@H](CN(C)CC2CCCCC2)[C@@H](C)CN([C@@H](C)CO)C(=O)c2cc(NC(=O)Nc3ccc4c(c3)OCO4)ccc2O1 | active
29 | COc1ccc(S(=O)(=O)N(C)C[C@@H]2Oc3ccc(NS(=O)(=O)c4ccc(F)cc4)cc3C(=O)N([C@@H](C)CO)C[C@H]2C)cc1 | inactive
30 | CC(C)c1nc(N(C)S(C)(=O)=O)nc(-c2ccc(F)cc2)c1C=CC(O)CC(O)CC(=O)[O-].[Ca+2] (configuration not stated) | inactive
31 | O=C(NN=Cc1ccc([N+](=O)[O-])o1)c1ccc(O)cc1 | active
32 | N=C(N)Nc1nc2ccccc2[nH]1 | inactive
33 | NC(=O)C1CCN(C(=O)c2ccc(NC3=N[C@H]4CS(=O)(=O)C[C@@H]4S3)cc2)CC1 | inactive
34 | CC(C)NC(=O)Nc1ccc2c(c1)C(=O)N([C@H](C)CO)C[C@H](C)[C@@H](CN(C)Cc1ccccc1)OCCCC[C@@H](C)O2 | inactive
35 | C[C@@H]1CN([C@@H](C)CO)C(=O)c2cc(NS(=O)(=O)c3cn(C)cn3)ccc2O[C@H]1CN(C)S(=O)(=O)c1cccs1 | active
36 | C[C@@H]1CN([C@H](C)CO)C(=O)c2cc(NC(=O)Nc3cccc4ccccc34)ccc2O[C@@H]1CN(C)Cc1ccc(C(=O)O)cc1 | inactive
37 | COc1ccc(S(=O)(=O)N2C[C@@H](O)COC[C@H]3O[C@@H](CC(=O)NCCCN4CCOCC4)CC[C@@H]32)cc1 | inactive
38 | Cn1c(=O)cc(N2CCC[C@@H](N)C2)n(Cc2ccccc2C#N)c1=O | inactive
39 | C[C@H]1CN([C@@H](C)CO)C(=O)Cc2cc(NC(=O)c3ccncc3)ccc2O[C@@H]1CN(C)S(=O)(=O)c1ccccc1 | inactive
